Holding throughout (assay): DAPPL (digital affinity profiling via proximity ligation, sequencing); 10 mM Tris-HCl pH 7.5, 50 mM NaCl, 1 mM DTT, 4% glycerol, room temperature, 30 min; GST-TFs on glutathione beads, 16-mer random dsDNA library, 0.1% formaldehyde crosslink after washing; high values mean tight binding
Holding throughout (details): protein: recombinant; tags: N-terminal GST; dsDNA, one strand shown

In assay [1] the target is T1, ELK4 (Homo sapiens, UniProt P28324-2 1-405).
T1 sequence: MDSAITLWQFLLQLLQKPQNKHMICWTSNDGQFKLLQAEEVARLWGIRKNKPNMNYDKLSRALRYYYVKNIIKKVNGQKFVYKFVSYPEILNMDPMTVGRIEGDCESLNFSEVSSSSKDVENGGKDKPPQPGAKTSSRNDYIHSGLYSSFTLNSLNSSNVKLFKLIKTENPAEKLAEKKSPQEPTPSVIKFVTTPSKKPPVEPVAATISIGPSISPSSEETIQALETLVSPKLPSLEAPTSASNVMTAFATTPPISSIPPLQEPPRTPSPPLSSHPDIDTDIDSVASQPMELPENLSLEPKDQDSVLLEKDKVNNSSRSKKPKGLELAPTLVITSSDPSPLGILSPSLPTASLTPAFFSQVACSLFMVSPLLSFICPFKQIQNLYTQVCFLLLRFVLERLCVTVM
Summed up:
(§1)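 Human transcription factors fused to GST were expressed in yeast, captured on glutathione beads, given DNA barcodes and pooled with a GST-only negative control. Pools were incubated with 200 nmole of a 16-mer random double-stranded DNA library in Tris/NaCl/DTT/glycerol buffer at room temperature for 30 min. They were then washed, crosslinked with 0.1% formaldehyde, proximity-ligated (BsaI/T4 ligase, 1 h, 37 °C), PCR-amplified and sequenced on an Illumina NextSeq500. Binding signal is each 6-mer's read frequency for a factor divided by its frequency for the GST control.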

In assay [2] the target is T2, ELF3 (Homo sapiens, UniProt P78545 1-371).
T2 sequence: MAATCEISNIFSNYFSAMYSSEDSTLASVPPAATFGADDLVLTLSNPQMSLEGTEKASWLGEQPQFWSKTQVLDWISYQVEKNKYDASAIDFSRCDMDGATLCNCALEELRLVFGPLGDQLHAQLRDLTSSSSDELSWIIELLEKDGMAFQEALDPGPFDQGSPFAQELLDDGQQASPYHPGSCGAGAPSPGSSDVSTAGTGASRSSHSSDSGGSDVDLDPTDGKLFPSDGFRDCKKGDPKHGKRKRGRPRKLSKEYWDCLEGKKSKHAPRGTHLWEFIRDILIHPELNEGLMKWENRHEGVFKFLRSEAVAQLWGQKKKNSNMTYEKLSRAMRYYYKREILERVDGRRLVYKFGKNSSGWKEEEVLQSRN
In a few lines:
as §1

The target in assay [3] is T3, ETV2 (Homo sapiens, UniProt O00321 1-342).
T3 sequence: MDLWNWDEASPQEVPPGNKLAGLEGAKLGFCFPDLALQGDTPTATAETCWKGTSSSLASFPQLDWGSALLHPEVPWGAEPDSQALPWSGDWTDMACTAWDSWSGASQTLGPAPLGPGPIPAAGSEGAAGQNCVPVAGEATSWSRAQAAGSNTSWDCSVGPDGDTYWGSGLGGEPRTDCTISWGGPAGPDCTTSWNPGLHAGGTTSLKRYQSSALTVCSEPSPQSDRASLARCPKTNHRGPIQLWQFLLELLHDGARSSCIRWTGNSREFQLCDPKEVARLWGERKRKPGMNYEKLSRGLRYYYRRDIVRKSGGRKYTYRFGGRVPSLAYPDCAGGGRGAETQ
In a few lines:
as §1

Assay [4] deals with T4, ETV7 (Homo sapiens, UniProt Q9Y603 1-341).
T4 sequence: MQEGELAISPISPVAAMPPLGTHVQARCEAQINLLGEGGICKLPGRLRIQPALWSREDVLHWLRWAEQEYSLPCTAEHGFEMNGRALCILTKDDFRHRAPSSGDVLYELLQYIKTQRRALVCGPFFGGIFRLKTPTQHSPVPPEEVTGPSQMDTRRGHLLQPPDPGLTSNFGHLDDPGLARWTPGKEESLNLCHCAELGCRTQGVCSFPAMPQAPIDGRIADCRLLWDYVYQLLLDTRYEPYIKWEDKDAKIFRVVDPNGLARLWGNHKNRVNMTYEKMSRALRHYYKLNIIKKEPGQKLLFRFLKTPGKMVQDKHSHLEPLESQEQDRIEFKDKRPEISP
In a few lines: as §1

Assay [5] addresses T5, ELK3 (Homo sapiens, UniProt P41970 1-407).
T5 sequence: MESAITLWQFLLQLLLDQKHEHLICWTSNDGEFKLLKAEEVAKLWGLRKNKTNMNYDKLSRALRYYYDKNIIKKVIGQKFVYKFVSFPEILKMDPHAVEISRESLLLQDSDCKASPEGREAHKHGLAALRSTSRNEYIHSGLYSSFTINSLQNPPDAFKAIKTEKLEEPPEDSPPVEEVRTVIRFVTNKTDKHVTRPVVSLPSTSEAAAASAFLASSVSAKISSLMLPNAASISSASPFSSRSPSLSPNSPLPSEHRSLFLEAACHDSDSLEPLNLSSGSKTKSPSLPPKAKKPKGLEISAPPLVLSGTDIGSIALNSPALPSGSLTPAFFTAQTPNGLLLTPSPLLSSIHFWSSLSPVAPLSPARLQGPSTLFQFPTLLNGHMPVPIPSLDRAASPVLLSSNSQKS
Summed up:
as §1

Assay [6] deals with CRX (Homo sapiens, UniProt O43186 1-299). Summed up: as §1
CRX, sequence (O43186 whole entry): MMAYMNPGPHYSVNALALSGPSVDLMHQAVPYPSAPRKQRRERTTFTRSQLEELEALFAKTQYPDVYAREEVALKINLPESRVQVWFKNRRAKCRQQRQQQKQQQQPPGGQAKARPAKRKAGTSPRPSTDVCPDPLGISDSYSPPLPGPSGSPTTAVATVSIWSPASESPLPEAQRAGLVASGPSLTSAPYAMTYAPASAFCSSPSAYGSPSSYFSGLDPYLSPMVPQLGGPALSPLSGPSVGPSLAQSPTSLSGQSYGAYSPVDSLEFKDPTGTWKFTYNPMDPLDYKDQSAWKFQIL

As for GGCTCG, the binding signal in assay [1] is 1.11 fold enrichment (6-mer frequency, TF over GST control); in assay [2] it was 1 fold enrichment (6-mer frequency, TF over GST control).

As to CGCTGG, the binding signal in assay [1] was 1.01 fold enrichment (6-mer frequency, TF over GST control); in assay [3], 1.03 fold enrichment (6-mer frequency, TF over GST control); in assay [4], 1.02 fold enrichment (6-mer frequency, TF over GST control).

With TACGGT, the binding signal in assay [5] was 1.11 fold enrichment (6-mer frequency, TF over GST control); in assay [1], 1.02 fold enrichment (6-mer frequency, TF over GST control); in assay [3], 1.07 fold enrichment (6-mer frequency, TF over GST control); in assay [2], 1.11 fold enrichment (6-mer frequency, TF over GST control); in assay [6], 1.03 fold enrichment (6-mer frequency, TF over GST control); in assay [4], 1.08 fold enrichment (6-mer frequency, TF over GST control).

For CAGCTA, the binding signal in assay [5] is 1.02 fold enrichment (6-mer frequency, TF over GST control); in assay [1], 1.16 fold enrichment (6-mer frequency, TF over GST control); in assay [2], 1.1 fold enrichment (6-mer frequency, TF over GST control); in assay [6], 1.05 fold enrichment (6-mer frequency, TF over GST control); in assay [4], 1.13 fold enrichment (6-mer frequency, TF over GST control).

With AGTGTC, the binding signal in assay [5] is 1.01 fold enrichment (6-mer frequency, TF over GST control); in assay [3], 1.02 fold enrichment (6-mer frequency, TF over GST control); in assay [2], 1.11 fold enrichment (6-mer frequency, TF over GST control); in assay [4], 1.16 fold enrichment (6-mer frequency, TF over GST control).

In the case of TGTGGT, the binding signal in assay [1] was 1.03 fold enrichment (6-mer frequency, TF over GST control); in assay [3] it was 1.07 fold enrichment (6-mer frequency, TF over GST control); in assay [2], 1.2 fold enrichment (6-mer frequency, TF over GST control); in assay [4] it was 1.11 fold enrichment (6-mer frequency, TF over GST control).

Consider GTTACG, for which the binding signal in assay [5] was 1.01 fold enrichment (6-mer frequency, TF over GST control); in assay [1], 1.03 fold enrichment (6-mer frequency, TF over GST control); in assay [3], 1.22 fold enrichment (6-mer frequency, TF over GST control); in assay [4] it was 1.02 fold enrichment (6-mer frequency, TF over GST control).

For the sequence CCCCGT, the binding signal in assay [5] was 1.09 fold enrichment (6-mer frequency, TF over GST control); in assay [3], 1.1 fold enrichment (6-mer frequency, TF over GST control); in assay [2], 1.26 fold enrichment (6-mer frequency, TF over GST control).

With CTGCGG, the binding signal in assay [5] was 1.05 fold enrichment (6-mer frequency, TF over GST control); in assay [3], 1.25 fold enrichment (6-mer frequency, TF over GST control); in assay [2], 1.2 fold enrichment (6-mer frequency, TF over GST control); in assay [4], 1.18 fold enrichment (6-mer frequency, TF over GST control).

For CGGAAC, the binding signal in assay [5] is 1.21 fold enrichment (6-mer frequency, TF over GST control); in assay [3], 1.14 fold enrichment (6-mer frequency, TF over GST control); in assay [2], 1.11 fold enrichment (6-mer frequency, TF over GST control).

For AGTATG, the binding signal is 1.08 fold enrichment (6-mer frequency, TF over GST control) in assay [2] and 1.12 fold enrichment (6-mer frequency, TF over GST control) in assay [4].

Regarding AGGAAC, the binding signal in assay [5] is 1 fold enrichment (6-mer frequency, TF over GST control); in assay [3] it was 1.15 fold enrichment (6-mer frequency, TF over GST control); in assay [2] it was 1.04 fold enrichment (6-mer frequency, TF over GST control).

For the sequence TCGTCA, the binding signal in assay [3] is 1.02 fold enrichment (6-mer frequency, TF over GST control).

In the case of GGTCCT, the binding signal was 1.05 fold enrichment (6-mer frequency, TF over GST control) in assay [1]; 1.13 fold enrichment (6-mer frequency, TF over GST control) in assay [3]; 1.09 fold enrichment (6-mer frequency, TF over GST control) in assay [4].

In the case of TGCGGC, the binding signal in assay [5] is 1.01 fold enrichment (6-mer frequency, TF over GST control); in assay [2], 1.33 fold enrichment (6-mer frequency, TF over GST control); in assay [4], 1.07 fold enrichment (6-mer frequency, TF over GST control).

Take AGTGTA: the binding signal in assay [4] is 1.1 fold enrichment (6-mer frequency, TF over GST control).

GCTATC: the binding signal in assay [5] is 1.12 fold enrichment (6-mer frequency, TF over GST control); in assay [1], 1.13 fold enrichment (6-mer frequency, TF over GST control); in assay [3] it was 1.04 fold enrichment (6-mer frequency, TF over GST control); in assay [2], 1.04 fold enrichment (6-mer frequency, TF over GST control); in assay [4], 1.18 fold enrichment (6-mer frequency, TF over GST control).

Consider CAACCG, for which the binding signal is 1.2 fold enrichment (6-mer frequency, TF over GST control) in assay [5]; 1.08 fold enrichment (6-mer frequency, TF over GST control) in assay [3]; 1.08 fold enrichment (6-mer frequency, TF over GST control) in assay [2].

On to CCCGGT, for which the binding signal in assay [1] was 1.13 fold enrichment (6-mer frequency, TF over GST control); in assay [2], 1.06 fold enrichment (6-mer frequency, TF over GST control); in assay [4], 1.01 fold enrichment (6-mer frequency, TF over GST control).

Regarding GTCCGC, the binding signal in assay [5] is 1.1 fold enrichment (6-mer frequency, TF over GST control); in assay [1], 1.09 fold enrichment (6-mer frequency, TF over GST control); in assay [2], 1.01 fold enrichment (6-mer frequency, TF over GST control).

Turning to CATTGT, the binding signal is 1.08 fold enrichment (6-mer frequency, TF over GST control) in assay [5]; 1.17 fold enrichment (6-mer frequency, TF over GST control) in assay [1]; 1.11 fold enrichment (6-mer frequency, TF over GST control) in assay [3]; 1.02 fold enrichment (6-mer frequency, TF over GST control) in assay [2]; 1.11 fold enrichment (6-mer frequency, TF over GST control) in assay [4].

For the sequence TACCCC, the binding signal was 1.11 fold enrichment (6-mer frequency, TF over GST control) in assay [5]; 1.19 fold enrichment (6-mer frequency, TF over GST control) in assay [1]; 1.19 fold enrichment (6-mer frequency, TF over GST control) in assay [3]; 1.04 fold enrichment (6-mer frequency, TF over GST control) in assay [2]; 1.03 fold enrichment (6-mer frequency, TF over GST control) in assay [6]; 1.1 fold enrichment (6-mer frequency, TF over GST control) in assay [4].

As for GTACCC, the binding signal was 1.12 fold enrichment (6-mer frequency, TF over GST control) in assay [5]; 1.17 fold enrichment (6-mer frequency, TF over GST control) in assay [1]; 1.11 fold enrichment (6-mer frequency, TF over GST control) in assay [3]; 1.17 fold enrichment (6-mer frequency, TF over GST control) in assay [2]; 1.06 fold enrichment (6-mer frequency, TF over GST control) in assay [4].

GTTATA: the binding signal in assay [5] is 1.06 fold enrichment (6-mer frequency, TF over GST control); in assay [2], 1.13 fold enrichment (6-mer frequency, TF over GST control); in assay [6] it was 1.08 fold enrichment (6-mer frequency, TF over GST control); in assay [4], 1.05 fold enrichment (6-mer frequency, TF over GST control).

On to AACGGA, for which the binding signal in assay [5] was 1.13 fold enrichment (6-mer frequency, TF over GST control); in assay [3] it was 1.02 fold enrichment (6-mer frequency, TF over GST control); in assay [2] it was 1.03 fold enrichment (6-mer frequency, TF over GST control); in assay [4] it was 1.01 fold enrichment (6-mer frequency, TF over GST control).

Regarding ACTAGG, the binding signal in assay [1] was 1.03 fold enrichment (6-mer frequency, TF over GST control); in assay [3], 1.28 fold enrichment (6-mer frequency, TF over GST control).

Turning to AGTAAC, the binding signal in assay [5] was 1.01 fold enrichment (6-mer frequency, TF over GST control); in assay [3], 1.05 fold enrichment (6-mer frequency, TF over GST control).

For the sequence GTTGTA, the binding signal in assay [2] was 1.04 fold enrichment (6-mer frequency, TF over GST control); in assay [4] it was 1.06 fold enrichment (6-mer frequency, TF over GST control).

For the sequence GCAACC, the binding signal in assay [5] was 1.09 fold enrichment (6-mer frequency, TF over GST control); in assay [4], 1.01 fold enrichment (6-mer frequency, TF over GST control).

Regarding ACGGTT, the binding signal in assay [3] is 1.16 fold enrichment (6-mer frequency, TF over GST control); in assay [4] it was 1.04 fold enrichment (6-mer frequency, TF over GST control).

As to ACATAG, the binding signal in assay [5] was 1.07 fold enrichment (6-mer frequency, TF over GST control); in assay [3] it was 1.11 fold enrichment (6-mer frequency, TF over GST control); in assay [2], 1.14 fold enrichment (6-mer frequency, TF over GST control); in assay [4], 1.13 fold enrichment (6-mer frequency, TF over GST control).
